Experimental data as given in PubChem BioAssay AID1159580 (chemical genetic matrix, 2015).
Values joined by “and” are separate entries in the source; they are usually repeats but may differ in a detail not shown here. Equal values may be shown once. About 2,000 (36%) of roughly 5,500 compounds were called active. Inconclusive results (about 18%) are left out. Cut-off read from the data, not from the text of the source: active = normalized growth mostly below about 0.91 (no sharp cut-off); inconclusive = no clear call, values can overlap the other calls; inactive = mostly above about 0.92. This is one part of the list.

Assay: chemical genetic growth profiling, strain panel (AID 1159580);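 note: tested at 20 µM; growth read once vehicle control cultures reached saturation at 30 °C; 1 = growth at the plate median or of vehicle wells; lower values mean less growth of the strain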
Conditions: growth OD

Measured: normalized growth

O=C1CCC(N2C(=O)c3ccccc3C2=O)C(=O)N1 (stereo unspecified)
inactive: S. cerevisiae deletion strains, locus YJR075W, strain HOC1, stronger effect = lower value 0.972 and 1.02 | S. cerevisiae deletion strains, locus YKL009W, strain mrt4, stronger effect = lower value 1.03 | S. cerevisiae deletion strains, locus YKL068W, stronger effect = lower value 0.997 | S. cerevisiae deletion strains, locus YKL085W, strain MDH1 (second series), stronger effect = lower value 1.03 | S. cerevisiae deletion strains, locus YKL085W, strain MDH1, stronger effect = lower value 1.03 | S. cerevisiae deletion strains, locus YKL160W, strain elf1, stronger effect = lower value 1 | S. cerevisiae deletion strains, locus YKL190W, strain CNB1, stronger effect = lower value 1.02 | S. cerevisiae deletion strains, locus YKR001C, strain vps1, stronger effect = lower value 0.969 | S. cerevisiae deletion strains, locus YKR026C, strain gcn3, stronger effect = lower value 1.02 | S. cerevisiae deletion strains, locus YKR091W, strain srl3, stronger effect = lower value 1.02 | S. cerevisiae deletion strains, locus YLL001W, strain dnm1, stronger effect = lower value 1.04 | S. cerevisiae deletion strains, locus YLL026W, stronger effect = lower value 1.01 | S. cerevisiae deletion strains, locus YLL041C, strain sdh2, stronger effect = lower value 1.03 | S. cerevisiae deletion strains, locus YLR027C, strain aat2, stronger effect = lower value 1 | S. cerevisiae deletion strains, locus YLR039C, strain RIC1, stronger effect = lower value 1.03 | S. cerevisiae deletion strains, locus YLR058C, strain SHM2, stronger effect = lower value 1.01 | S. cerevisiae deletion strains, locus YLR102C, strain apc9, stronger effect = lower value 0.991 | S. cerevisiae deletion strains, locus YLR113W, strain HOG1, stronger effect = lower value 0.971 | S. cerevisiae deletion strains, locus YLR221C, strain rsa3, stronger effect = lower value 1.03 | S. cerevisiae deletion strains, locus YLR258W, strain gsy2, stronger effect = lower value 1.02 | S. cerevisiae deletion strains, locus YLR262C, strain YPT6 (second series), stronger effect = lower value 1.02 | S. cerevisiae deletion strains, locus YLR262C, strain YPT6, stronger effect = lower value 1.05 | S. cerevisiae deletion strains, locus YLR268W, strain sec22, stronger effect = lower value 0.985 | S. cerevisiae deletion strains, locus YLR320W, strain mms22, stronger effect = lower value 1.03 | S. cerevisiae deletion strains, locus YLR330W, strain CHS5, stronger effect = lower value 1 | S. cerevisiae deletion strains, locus YLR342W, strain FKS1 (second series), stronger effect = lower value 0.991 | S. cerevisiae deletion strains, locus YLR342W, strain FKS1, stronger effect = lower value 1.01 | S. cerevisiae deletion strains, locus YLR357W, strain rsc2, stronger effect = lower value 0.997 | S. cerevisiae deletion strains, locus YLR370C, strain arc18, stronger effect = lower value 1.03 | S. cerevisiae deletion strains, locus YLR371W, strain rom2, stronger effect = lower value 0.983 | S. cerevisiae deletion strains, locus YLR384C, strain iki3, stronger effect = lower value 1.03 | S. cerevisiae deletion strains, locus YLR418C, strain cdc73, stronger effect = lower value 0.977 | S. cerevisiae deletion strains, locus YML016C, strain PPZ1, stronger effect = lower value 1.01 | S. cerevisiae deletion strains, locus YML032C, strain rad52, stronger effect = lower value 0.979 | S. cerevisiae deletion strains, locus YML120C, strain ndi1, stronger effect = lower value 1.04 | S. cerevisiae deletion strains, locus YML124C, strain tub3, stronger effect = lower value 0.988 | S. cerevisiae deletion strains, locus YMR058W, strain fet3, stronger effect = lower value 1.02 | S. cerevisiae deletion strains, locus YMR078C, strain ctf18, stronger effect = lower value 0.998 | S. cerevisiae deletion strains, locus YMR125W, strain sto1, stronger effect = lower value 1.01 | S. cerevisiae deletion strains, locus YMR129W, stronger effect = lower value 1.02 | S. cerevisiae deletion strains, locus YMR205C, strain PFK2, stronger effect = lower value 1.01 | S. cerevisiae deletion strains, locus YMR223W, strain ubp8, stronger effect = lower value 0.981 | S. cerevisiae deletion strains, locus YMR231W, strain pep5, stronger effect = lower value 1.01 | S. cerevisiae deletion strains, locus YMR263W, strain SAP30, stronger effect = lower value 1.02 and 1 | S. cerevisiae deletion strains, locus YMR307W, strain GAS1, stronger effect = lower value 1.01 and 0.996 | S. cerevisiae deletion strains, locus YNL067W, strain RPL9B, stronger effect = lower value 1.02 | S. cerevisiae deletion strains, locus YNL071W, strain lat1, stronger effect = lower value 1.03 | S. cerevisiae deletion strains, locus YNL128W, strain TEP1, stronger effect = lower value 1.02 | S. cerevisiae deletion strains, locus YNL153C, strain GIM3, stronger effect = lower value 1.02 | S. cerevisiae deletion strains, locus YNL175C, strain NOP13, stronger effect = lower value 0.997 | S. cerevisiae deletion strains, locus YNL183C, strain NPR1, stronger effect = lower value 0.927 | S. cerevisiae deletion strains, locus YNL197C, strain WHI3, stronger effect = lower value 0.986 | S. cerevisiae deletion strains, locus YNL209W, strain ssb2, stronger effect = lower value 1.02 | S. cerevisiae deletion strains, locus YNL224C, strain SQS1, stronger effect = lower value 0.991 | S. cerevisiae deletion strains, locus YNL233W, strain BNI4, stronger effect = lower value 1.02 | S. cerevisiae deletion strains, locus YNL248C, strain rpa49, stronger effect = lower value 0.957 | S. cerevisiae deletion strains, locus YNL250W, strain rad50, stronger effect = lower value 1 | S. cerevisiae deletion strains, locus YNL271C, strain bni1, stronger effect = lower value 0.986 | S. cerevisiae deletion strains, locus YNL298W, strain CLA4, stronger effect = lower value 1 | S. cerevisiae deletion strains, locus YNL307C, strain MCK1, stronger effect = lower value 0.987 | S. cerevisiae deletion strains, locus YNL322C, strain KRE1 (second series), stronger effect = lower value 1.02 | S. cerevisiae deletion strains, locus YNL322C, strain KRE1, stronger effect = lower value 1.01 | S. cerevisiae deletion strains, locus YNR049C, strain mso1, stronger effect = lower value 1.01 | S. cerevisiae deletion strains, locus YNR052C, strain pop2, stronger effect = lower value 0.991 | S. cerevisiae deletion strains, locus YOL006C, strain TOP1, stronger effect = lower value 1.01 | S. cerevisiae deletion strains, locus YOL012C, strain htz1 0.819 | S. cerevisiae deletion strains, locus YOL147C, strain pex11, stronger effect = lower value 0.989 | S. cerevisiae deletion strains, locus YOR001W, strain rrp6, stronger effect = lower value 1.01 | S. cerevisiae deletion strains, locus YOR061W, strain CKA2, stronger effect = lower value 1.02 | S. cerevisiae deletion strains, locus YOR069W, strain VPS5, stronger effect = lower value 1.01 | S. cerevisiae deletion strains, locus YOR070C, strain gyp1, stronger effect = lower value 1.02 | S. cerevisiae deletion strains, locus YOR080W, strain dia2, stronger effect = lower value 1.02 | S. cerevisiae deletion strains, locus YOR083W, strain WHI5 (second series), stronger effect = lower value 1.01 | S. cerevisiae deletion strains, locus YOR083W, strain WHI5, stronger effect = lower value 1.01 | S. cerevisiae deletion strains, locus YOR106W, strain vam3, stronger effect = lower value 1.01 | S. cerevisiae deletion strains, locus YOR136W, strain idh2, stronger effect = lower value 0.981 | S. cerevisiae deletion strains, locus YOR144C, strain elg1, stronger effect = lower value 0.998 | S. cerevisiae deletion strains, locus YOR184W, strain ser1, stronger effect = lower value 0.981 | S. cerevisiae deletion strains, locus YOR231W, strain MKK1, stronger effect = lower value 0.976 | S. cerevisiae deletion strains, locus YOR265W, strain rbl2, stronger effect = lower value 1.01 | S. cerevisiae deletion strains, locus YOR270C, strain vph1, stronger effect = lower value 1.04 | S. cerevisiae deletion strains, locus YOR290C, strain snf2, stronger effect = lower value 1.01 | S. cerevisiae deletion strains, locus YOR316C, strain cot1, stronger effect = lower value 0.997 | S. cerevisiae deletion strains, locus YPL051W, strain arl3, stronger effect = lower value 1 | S. cerevisiae deletion strains, locus YPL055C, strain LGE1, stronger effect = lower value 1.05 | S. cerevisiae deletion strains, locus YPL078C, strain atp4, stronger effect = lower value 1.01 | S. cerevisiae deletion strains, locus YPL106C, strain sse1, stronger effect = lower value 1.03 | S. cerevisiae deletion strains, locus YPL240C, strain hsp82, stronger effect = lower value 1.02 | S. cerevisiae deletion strains, locus YPL241C, strain CIN2, stronger effect = lower value 1.01 | S. cerevisiae deletion strains, locus YPL256C, strain CLN2, stronger effect = lower value 0.968 | S. cerevisiae deletion strains, locus YPR119W, strain clb2, stronger effect = lower value 0.979 | S. cerevisiae deletion strains, locus YPR141C, strain kar3, stronger effect = lower value 0.988 | S. cerevisiae deletion strains, locus YPR163C, strain tif3, stronger effect = lower value 0.998 | S. cerevisiae deletion strains, locus YPR167C, strain met16, stronger effect = lower value 0.99 | S. cerevisiae deletion strains, strain wtn01, stronger effect = lower value 0.983 | S. cerevisiae strains, strain wild type, stronger effect = lower value 1.01
